Source: PubChem
LASV entry inh = inhibitors of Lassa virus binding or cell entry; Lassa virus pseudotype entry inhibition, cell reporter; Potency, µM (doses to about 37.9 µM), actives largely listed as inhibitors; 300,000 tested, 1.2% active; AID 540256; calls by dose curve; tested in HEK293 cells; also: nearly all actives have a fitted effect of over 50% in size
CHX counter = counter-screen for Shiga toxin inhibitors: cycloheximide protein synthesis inhibition | cell reporter, cycloheximide protein synthesis inhibition counterscreen | max response, % | 300,000 tested, 12% active; in the data active = max response mostly above about 13%, no sharp cut-off; inactive = mostly below about 14%; also: read at 38.3 µM for the half of the compounds with a filed dose
MARV entry inh = Marburg virus entry inhibition | Marburg virus pseudotyped entry inhibition, cell reporter | Potency, µM (series often up to 37.8 µM), actives largely listed as inhibitors | 300,000 tested, 1.8% active | AID 540276; calls by dose curve; tested in HEK293 cells
Pf growth 48h = inhibits P. falciparum growth in the first generation, 48 h. P. falciparum luciferase growth in erythrocytes, 48 h. Potency, µM (highest dose often 28.7 µM), usual class: inhibitors. 310,000 tested, 5.9% active
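Read-out is firefly luciferase luminescence from an integrated reporter in P. falciparum, so falling signal marks reduced parasite growth. Infected erythrocytes were at 2% hematocrit and 0.1% parasitemia (final) in Albumax-supplemented RPMI 1640.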
Shiga toxin inh = inhibitors of Shiga toxin in Vero cells | 290,000 tested, 9.2% active | AID 2315 | inhibition, % at 38.7 µM | Vero cells, Shiga toxin protein synthesis inhibition reporter; in the data active = inhibition mostly above about 28%, no sharp cut-off; inactive = mostly below about 43%
Pf growth 96h = P. falciparum growth inhibition at 96 hour, primary screen for plastid delayed-death inhibitors | P. falciparum luciferase reporter growth, 96 h | Potency, µM (titrated, usually from 28.7 µM), most hits filed as inhibitors | 320,000 tested, 6.9% active | AID 504834
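Compounds incubated with erythrocytes infected by luciferase-expressing P. falciparum (2% hematocrit, 0.05% parasitemia final) for 96 hours, 37 C in 5% CO2. Growth inhibition scored as decreased luciferase luminescence.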
A number is an active result; [ ] = dose if it differs, or a comment. A selection: hits, their analogues and other compounds. The true share with any hit is near 19%. Unless noted, calls follow the shape of the dose curve; as a rule, active = well fitted inhibition curve with a large enough effect; inconclusive = small, poorly fitted or top-dose-only effect, or another doubt; inactive = no such curve, though single readings can be large or run the other way.

What do the screens show for `Cc1ccc2nc(-c3cccnc3)c(NC3CCCCC3)n2c1`?
LASV entry inh: inconclusive; CHX counter: inactive; MARV entry inh: inactive; Pf growth 48h: inconclusive; Shiga toxin inh: inactive; Pf growth 96h: inactive

Results for O=C(NCc1ccc(Cl)cc1)C1CCN(C(=O)Cc2ccccc2)CC1 ?
LASV entry inh: inactive; CHX counter: inactive; MARV entry inh: inactive; Pf growth 48h: inactive; Shiga toxin inh: inactive; Pf growth 96h: 12µM

How did COc1ccc2c(C)cc(SCC#N)nc2c1 do in these assays?
LASV entry inh: inactive; CHX counter: inactive; MARV entry inh: inactive; Pf growth 48h: inactive; Shiga toxin inh: inactive; Pf growth 96h: inactive

How did COCCCN(C(C)=O)c1nc(-c2ccccc2)cs1 do in these assays?
LASV entry inh: inconclusive; CHX counter: 39.4; MARV entry inh: inactive; Pf growth 48h: inactive; Shiga toxin inh: 81.4; Pf growth 96h: inconclusive

How did CC(OCC(O)CN(C)CCOc1ccccc1)c1ccc(Cl)cc1 (stereo not given) do in these assays?
LASV entry inh: inactive; CHX counter: inactive; MARV entry inh: inconclusive; Pf growth 48h: inconclusive; Shiga toxin inh: inactive; Pf growth 96h: 11.7µM

What do the screens show for `COc1cccc(NC(=O)Nc2nccc(C)n2)c1`?
CHX counter: 38; Pf growth 48h: inactive; Shiga toxin inh: 72; Pf growth 96h: inactive

What do the screens show for `O=C(CNC(=O)c1cccs1)NCC(=O)OCc1ccc(F)cc1`?
CHX counter: inactive; Pf growth 48h: inactive; Shiga toxin inh: inactive; Pf growth 96h: inactive

What do the screens show for `COc1ccc(C(c2c(O)cc(C)n(Cc3ccco3)c2=O)N2CCCCC2)cc1OC` (stereo not given)?
LASV entry inh: inactive

Results for O=C(Nc1ccc2c(c1)COC2=O)c1ccc(Cl)c(Cl)c1 ?
LASV entry inh: inactive; CHX counter: 34; MARV entry inh: inactive; Pf growth 48h: inactive; Shiga toxin inh: 71; Pf growth 96h: inactive

How did O=C(Nc1nnc(SCc2ccc(F)cc2)s1)c1ccc2ncsc2c1 do in these assays?
LASV entry inh: inactive; CHX counter: 65; MARV entry inh: inactive; Pf growth 48h: inactive; Shiga toxin inh: active; Pf growth 96h: inactive

How did CCC(C)(C)n1nnnc1C(C(C)C)N(CCN1CCOCC1)Cc1cc2cccc(C)c2[nH]c1=O (stereo not given) do in these assays?
LASV entry inh: inactive; CHX counter: inactive; MARV entry inh: inconclusive; Shiga toxin inh: inactive; Pf growth 96h: 13µM

How did O=C(Cn1c(C(F)(F)F)nc2ccccc21)Nc1ccccc1C(=O)O do in these assays?
LASV entry inh: inconclusive; CHX counter: inactive; MARV entry inh: inconclusive; Pf growth 48h: inactive; Shiga toxin inh: inactive; Pf growth 96h: inconclusive

How did CCOC(=O)c1oc2ccccc2c1CN1CCN(C)CC1 do in these assays?
LASV entry inh: inactive; CHX counter: inactive; MARV entry inh: inactive; Pf growth 48h: inactive; Shiga toxin inh: inactive; Pf growth 96h: 13µM

Results for CCOC(=O)c1ccc(NC(=O)Nc2cc(C)on2)cc1 ?
LASV entry inh: inactive; CHX counter: 32; MARV entry inh: inactive; Pf growth 48h: inconclusive; Shiga toxin inh: 39

What do the screens show for `Cc1cccc(N=C2NC(=O)/C(=C/c3cccn3C)S2)c1C`?
LASV entry inh: inconclusive; CHX counter: inactive; MARV entry inh: 8.9µM; Pf growth 48h: inactive; Shiga toxin inh: inactive; Pf growth 96h: inactive

What do the screens show for `Cn1c(CNC(=O)CNC(=O)Cc2ccc(F)cc2)cc(=O)n(C)c1=O`?
CHX counter: inactive; Pf growth 48h: inactive; Shiga toxin inh: inactive; Pf growth 96h: inactive

Results for O=C(CSc1nnc(NCc2ccccc2)s1)N1CCOCC1 ?
LASV entry inh: inactive; CHX counter: inactive; MARV entry inh: inactive; Pf growth 48h: inactive; Shiga toxin inh: inactive; Pf growth 96h: inactive

What do the screens show for `COc1ccc(NC(=S)Nc2ccc3snnc3c2)cc1`?
LASV entry inh: inactive; CHX counter: 24.1; MARV entry inh: inconclusive; Pf growth 48h: inactive; Shiga toxin inh: 33.6; Pf growth 96h: inactive

Results for COc1cc(OC)cc(C(=O)Nc2cc3c(cc2N2CCCCC2)n(C)c(=O)n3C)c1 ?
LASV entry inh: inactive; MARV entry inh: inactive

Results for COc1ccc(S(=O)(=O)N2CCC(C(=O)NCCOc3ccccc3F)CC2)cc1OC ?
LASV entry inh: inactive; MARV entry inh: inactive; Pf growth 48h: inconclusive; Pf growth 96h: inconclusive

Results for c1ccc2[nH]c(CSc3nc4ccccc4s3)nc2c1 ?
LASV entry inh: inactive; CHX counter: 43.5; MARV entry inh: inactive; Pf growth 48h: inconclusive; Shiga toxin inh: 54.8; Pf growth 96h: inactive
